# Measurements: PubChem BioAssay (NCATS)
# Inconclusive results are not listed. Entries that show only a call come without a potency. Activity calls are given as the source filed them. The call rests on the fitted dose curve; in most records, active means well fitted inhibition curve with a large enough effect; inconclusive means small, poorly fitted or top-dose-only effect; inactive means flat fitted curve, though single readings scatter. Peptide text beside a SMILES is read from it.
# Columns and labels:
# Assay in all cases: qHTS profiling for inhibitors of Plasmodium falciparum proliferation (AID 504749); further: nearly all actives have a fitted effect of over 60% in size
# Conditions in all cases: P. falciparum in erythrocytes, SYBR Green DNA, 72 h; series mostly up to 28.7 µM
# [1] = tested on: CP237
# Procedure, shortened: (§1)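 Three-day growth assay of blood-stage parasites in erythrocytes (0.3% parasitemia, 2.5% hematocrit) at 37 C, 5% CO2, quantified by SYBR Green DNA staining after overnight detergent lysis.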
# [2] = tested on: CP238
# Procedure, shortened: as §1
# [3] = tested on: CP247
# Procedure, shortened: as §1
# [4] = tested on: CP250
# Procedure, shortened: as §1
# [5] = tested on: CP252
# Procedure, shortened: as §1
# [6] = tested on: CP256
# Procedure, shortened: as §1
# [7] = tested on: CP260
# Procedure, shortened: as §1
# [8] = tested on: CP262
# Procedure, shortened: as §1
# [9] = tested on: CP265
# Procedure, shortened: as §1
# [10] = tested on: CP266
# Procedure, shortened: as §1
# [11] = tested on: CP268
# Procedure, shortened: as §1
# [12] = tested on: CP269
# Procedure, shortened: as §1
# [13] = tested on: CP286
# Procedure, shortened: as §1
# [14] = tested on: CP291
# Procedure, shortened: as §1
# [15] = tested on: CP297
# Procedure, shortened: as §1
# [16] = tested on: CP305
# Procedure, shortened: as §1
# [17] = tested on: CP315
# Procedure, shortened: as §1
# [18] = tested on: CP325
# Procedure, shortened: as §1
# [19] = tested on: CP329
# Procedure, shortened: as §1
# [20] = tested on: CP335
# Procedure, shortened: as §1
# Potency means the concentration at half of the fitted maximal effect.
SMILES,Potency [1],Potency [2],Potency [3],Potency [4],Potency [5],Potency [6],Potency [7],Potency [8],Potency [9],Potency [10],Potency [11],Potency [12],Potency [13],Potency [14],Potency [15],Potency [16],Potency [17],Potency [18],Potency [19],Potency [20]
CC(O)CO (stereo not drawn),inactive,inactive,inactive,inactive,inactive,inactive,inactive,inactive,inactive,inactive,inactive,inactive,inactive,inactive,inactive,inactive,inactive,inactive,inactive,inactive
CC[N+](C)(C)Cc1ccccc1Br,inactive,inactive,inactive,inactive,inactive,inactive,inactive,inactive,inactive,inactive,inactive,inactive,inactive,inactive,inactive,inactive,inactive,inactive,inactive,inactive
CCCCCCC(O)C/C=C/CCCCCCCC(=O)O (stereo not drawn),inactive,inactive,inactive,inactive,inactive,inactive,inactive,inactive,inactive,inactive,inactive,inactive,inactive,inactive,inactive,inactive,inactive,inactive,inactive,inactive
Cc1ccccc1OCC(O)CNCCOc1ccc(C(N)=O)cc1 (stereo not drawn),inactive,inactive,inactive,inactive,inactive,inactive,inactive,inactive,inactive,inactive,inactive,inactive,inactive,inactive,inactive,inactive,inactive,inactive,inactive,inactive
COc1ccc2c3c1O[C@H]1C[C@@H](O)C=C[C@@]31CCN(C)C2,inactive,inactive,inactive,inactive,inactive,inactive,inactive,inactive,inactive,inactive,inactive,inactive,inactive,inactive,inactive,inactive,inactive,inactive,inactive,inactive
CCCCCCCCCCCC[n+]1ccc2ccccc2c1,0.631 µM (active),0.631 µM (active),0.891 µM (active),1.12 µM (active),0.708 µM (active),0.562 µM (active),0.631 µM (active),0.379 µM (active),1.12 µM (active),1.69 µM (active),1.35 µM (active),0.757 µM (active),0.224 µM (active),1.2 µM (active),1.07 µM (active),0.757 µM (active),1.07 µM (active),1.2 µM (active),0.601 µM (active),0.953 µM (active)
CC1=CCC(C(C)(C)O)CC1 (stereo not drawn),inactive,inactive,inactive,inactive,inactive,inactive,inactive,inactive,inactive,inactive,inactive,inactive,inactive,inactive,inactive,inactive,inactive,inactive,inactive,inactive
C#CCOc1ccc2c(C)cc(=O)oc2c1,inactive,inactive,inactive,inactive,inactive,inactive,inactive,inactive,inactive,inactive,inactive,inactive,inactive,inactive,inactive,inactive,inactive,inactive,inactive,inactive
CC(=O)N[C@@H](CC(=O)O)C(=O)N[C@@H](CCC(=O)O)C(=O)O (Ac-Asp-Glu-OH),inactive,inactive,inactive,inactive,inactive,inactive,inactive,inactive,inactive,inactive,inactive,inactive,inactive,inactive,inactive,inactive,inactive,inactive,inactive,inactive
Cc1c(C)c2c(c(C)c1O)CC[C@@](C)(CCC[C@H](C)CCC[C@H](C)CCCC(C)C)O2,inactive,inactive,inactive,inactive,inactive,inactive,inactive,inactive,inactive,inactive,inactive,inactive,inactive,inactive,inactive,inactive,inactive,inactive,inactive,inactive
CCCC(=O)O[C@]1(C(=O)CCl)[C@H](C)C[C@@H]2[C@H]3CCC4=CC(=O)C=C[C@]4(C)[C@@]3(F)C(=O)C[C@@]21C,3.55 µM (active),3.98 µM (active),2 µM (active),1.58 µM (active),3.16 µM (active),0.794 µM (active),2.82 µM (active),1.69 µM (active),2.82 µM (active),3.38 µM (active),4.26 µM (active),4.26 µM (active),2.82 µM (active),4.26 µM (active),1.9 µM (active),4.26 µM (active),3.79 µM (active),4.26 µM (active),1.9 µM (active),1.51 µM (active)
CC1=C(/C=C/C(C)=C/C=C/C(C)=C/C=C/C=C(C)/C=C/C=C(C)/C=C/C2=C(C)CCCC2(C)C)C(C)(C)CCC1,inactive,inactive,inactive,inactive,inactive,inactive,inactive,inactive,inactive,–,inactive,inactive,inactive,inactive,inactive,inactive,inactive,inactive,inactive,inactive
Nc1ncnc2c1ncn2[C@@H]1O[C@H](COP(=O)(O)OP(=O)(O)OP(=O)(O)O)[C@@H](O)[C@H]1O,inactive,inactive,inactive,inactive,inactive,inactive,inactive,inactive,inactive,–,inactive,inactive,inactive,inactive,inactive,inactive,inactive,inactive,inactive,inactive
CCCCC(=O)O[C@]1(C(=O)CO)[C@H](C)C[C@H]2[C@@H]3CCC4=CC(=O)C=C[C@]4(C)[C@@]3(F)[C@@H](O)C[C@@]21C,inactive,inactive,inactive,inactive,inactive,inactive,–,inactive,inactive,inactive,inactive,inactive,inactive,inactive,inactive,inactive,inactive,inactive,inactive,–
NC(=O)c1ncn(C2OC(CO)C(O)C2O)n1 (stereo not drawn),inactive,inactive,inactive,inactive,inactive,inactive,inactive,inactive,inactive,inactive,inactive,inactive,inactive,–,inactive,inactive,inactive,inactive,inactive,inactive
COC(=O)[C@H]1[C@H]2CC3c4[nH]c5ccccc5c4CCN3C[C@@H]2CC[C@@H]1O (stereo partly drawn),inactive,inactive,inactive,inactive,inactive,inactive,inactive,–,inactive,–,–,–,inactive,–,–,–,–,–,–,–
COC(=O)CCC(=O)CN,inactive,inactive,inactive,inactive,inactive,inactive,inactive,inactive,inactive,–,inactive,inactive,inactive,inactive,inactive,inactive,inactive,inactive,inactive,inactive
O=C(O)c1cc(=O)c2c3nc4ccccc4oc-3cc(=O)c2[nH]1,2.82 µM (active),inactive,inactive,inactive,inactive,inactive,12.6 µM (active),–,inactive,inactive,inactive,inactive,–,inactive,inactive,inactive,inactive,inactive,inactive,–
CCCCCC(CC)COC(=O)CC(C(=O)OCC(CC)CCCC)S(=O)(=O)O (stereo not drawn),inactive,inactive,11.2 µM (active),inactive,inactive,inactive,inactive,–,inactive,–,–,–,inactive,–,–,–,–,–,–,–
O=CCCCC=O,inactive,inactive,inactive,inactive,inactive,inactive,–,inactive,inactive,inactive,inactive,inactive,inactive,inactive,inactive,inactive,inactive,inactive,inactive,–
O=C(O)CCC(=O)C(=O)O,inactive,inactive,inactive,inactive,inactive,inactive,inactive,inactive,inactive,inactive,inactive,inactive,inactive,–,inactive,inactive,inactive,inactive,inactive,inactive
IC(I)I,inactive,inactive,inactive,inactive,inactive,inactive,inactive,inactive,inactive,inactive,inactive,inactive,inactive,–,inactive,–,inactive,inactive,inactive,inactive
CO[C@H](C(=O)[C@@H](O)[C@@H](C)O)C1Cc2cc3cc(O[C@H]4C[C@@H](O[C@H]5C[C@@H](O)[C@H](O)[C@@H](C)O5)[C@@H](O)[C@@H](C)O4)c(C)c(O)c3c(O)c2C(=O)[C@H]1O[C@H]1C[C@@H](O[C@H]2C[C@@H](O[C@H]3C[C@](C)(O)[C@H](O)[C@@H](C)O3)[C@H](O)[C@@H](C)O2)[C@H](O)[C@@H](C)O1 (stereo partly drawn),0.112 µM (active),0.178 µM (active),0.355 µM (active),0.199 µM (active),0.178 µM (active),0.251 µM (active),0.112 µM (active),1.69 µM (active),0.282 µM (active),1.69 µM (active),1.35 µM (active),1.35 µM (active),0.0891 µM (active),1.2 µM (active),2.69 µM (active),0.757 µM (active),3.38 µM (active),1.69 µM (active),1.69 µM (active),0.151 µM (active)
CCNC(=O)[C@@H]1CCCN1C(=O)[C@H](CCCN=C(N)N)NC(=O)[C@H](CC(C)C)NC(=O)[C@@H](Cc1c[nH]c2ccccc12)NC(=O)[C@H](Cc1ccc(O)cc1)NC(=O)[C@H](CO)NC(=O)[C@H](Cc1c[nH]c2ccccc12)NC(=O)[C@H](Cc1cnc[nH]1)NC(=O)[C@@H]1CCC(=O)N1,3.55 µM (active),7.08 µM (active),7.08 µM (active),8.91 µM (active),11.2 µM (active),12.6 µM (active),3.55 µM (active),–,7.94 µM (active),13.5 µM (active),8.49 µM (active),7.57 µM (active),3.16 µM (active),7.57 µM (active),6.75 µM (active),7.57 µM (active),15.1 µM (active),12 µM (active),8.49 µM (active),4.78 µM (active)
